# Experimental data taken from PubChem BioAssay AID2013 (Sanford-Burnham Center for Chemical Genomics, 2009).
# The campaign covered roughly 290,000 compounds. About 370 (0.13%) were called active. Only a selection was taken, and actives are over-represented in it overall. Results with a measured potency or affinity are listed apart. A number with no mark means an inactive call.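 The calls were made as follows: active = spots per cell inhibited over 60%, with over 100 cells counted and total cytoplasm intensity under 500,000; inconclusive = wells with under 100 cells, flagged as likely toxic; inactive = the rest.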
# Molecular target: G-protein coupled receptor 55 (Homo sapiens) (UniProt Q9Y2T6)
# Sequence (Q9Y2T6 whole entry, looked up): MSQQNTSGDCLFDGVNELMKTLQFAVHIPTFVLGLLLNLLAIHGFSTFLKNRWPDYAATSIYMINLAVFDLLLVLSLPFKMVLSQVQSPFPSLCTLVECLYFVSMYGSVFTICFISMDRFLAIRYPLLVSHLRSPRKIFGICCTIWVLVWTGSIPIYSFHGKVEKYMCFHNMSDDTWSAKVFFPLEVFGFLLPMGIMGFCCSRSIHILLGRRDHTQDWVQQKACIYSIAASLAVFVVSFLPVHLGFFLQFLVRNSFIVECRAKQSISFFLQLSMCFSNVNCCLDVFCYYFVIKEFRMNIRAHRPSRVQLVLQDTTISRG
# Assay: inhibition of LPI-stimulated GPR55 beta-arrestin translocation – imaging, U2OS, beta-arrestin-GFP, LPI agonist, primary screen (AID 2013);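 also: U2OS cells stably carrying GPR55 and arrestin-GFP stimulated by 5 µM LPI near EC80; imaged beta-arrestin-GFP aggregate spots per cell after agonist stimulation; plate controls were LPI-stimulated DMSO wells for no effect and DMSO wells without LPI for full effect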
# Conditions: LPI antagonism, at 10 µM, hits give high values
row,Structure (SMILES),inhibition
1,COc1cc(-c2cc(C(=O)Nc3ccccc3N3CCOCC3)c3ccccc3n2)cc(OC)c1OC,17.1%
2,COc1cc(NC(=O)c2cnn3c(C(F)F)cc(C4CC4)nc23)c(OC)cc1Cl,14.7%
3,COc1ccc(-n2c(C)cc(C=O)c2C)cc1Cl,15.8%
4,O=C(O)CN=C(NS(=O)(=O)c1ccccc1)c1ccccc1,3.6%
5,Fc1ccc(-c2csc(N3CCOCC3)n2)cc1,-10.5%
6,CC(=O)NC1=NC(=O)/C(=C/c2cn(C(C)=O)nc2-c2ccccc2)S1,100% (active)
7,COc1cc(S(=O)(=O)Nc2ccccc2)ccc1N=Cc1c(C)[nH]n(-c2ccc(C)cc2)c1=O,7.7%
8,CC1(C)OC(=CC=Nc2ccc(Cl)cc2)OC1(C)C,-0.4%
9,O=C(N1CCC(n2nc(-c3ccccc3)oc2=O)CC1)C1(c2ccccc2)CC1,-6.7%
10,COC(CNC(=O)c1coc2nc3ccccc3nc12)OC,-2.8%
11,CN(C)/C=N/c1nc2nccc(-c3ccccc3)n2n1,-4.1%
12,CN(C(=O)c1ccc(OC2CCN(Cc3ccccn3)CC2)cc1)C1CCCCC1,-18.7%
13,OCC[C@@H]1C[C@H](O)[C@@H](O)[C@]2(Cc3ccccc3O2)O1,-2.3%
14,COc1ccc(CS(=O)(=O)/C(Cl)=C(/Cl)C(=O)Nc2ccc(OC)nc2)cc1,2%
15,CCOC(=O)c1c(-c2ccccc2)oc2ccc(O)c(CN3CCCC3)c12,-1.6%
16,CCCN1C=CC(=CC=C(C#N)C#N)C=C1,52.4%
17,O=C(NCc1ccco1)C1(c2ccc(Br)cc2)CCCC1,1.4%
18,Cc1nn2c(N3CCOCC3)cc(C(C)(C)C)nc2c1-c1ccc(Cl)cc1,-7.5%
19,CCc1nonc1NC(=O)c1oc2ccccc2c1C,10%
20,COc1ccccc1N1CCN(CCCCOc2ccc(C)cc2C)CC1,18.9%
21,CC(C(=O)Nc1ccccc1)C(=O)Nc1ccccc1,-4.5%
22,Cc1ccc(NC(=O)c2cc(S(=O)(=O)N3CCc4ccccc43)cn2C)cc1,6.1%
23,COc1ccc(-c2nnn(CC(=O)NCCc3ccc(OC)c(OC)c3)n2)cc1,-2.6%

row,Structure (SMILES),inhibition
1,N=c1c2c(-c3ccccc3)c(-c3ccccc3)n(Cc3ccco3)c2ncn1CCCn1ccnc1,24.2%
2,Cc1nnc(-c2cccc(Br)c2)c2cn(-c3cccc(Br)c3)nc12,1.6%
3,CC1CC(C)CN(C(=O)C(C)N(C)CC(=O)Nc2ccc(Cl)cc2)C1 (configuration not stated),12.3%
4,CC(C)NC(=O)C(=O)c1cn(C)c2ccccc12,-10.8%
5,CC(=O)Nc1ccc(C2(c3ccc(NC(C)=O)cc3)C(=O)Nc3ccccc32)cc1,10.2%
6,O=C(NC(=S)NCCC1=CCCCC1)c1ccccc1Br,74.9% (active)
7,CCc1ccccc1S(=O)(=O)Cc1ccc(C(=O)N2CCN(c3ccccn3)CC2)o1,-4.8%
8,CSc1nsc(SC)c1NC(=O)N1CCCCC1,3.9%
9,COC(=O)C1=C(C)N(Cc2ccccc2)C(=NCCCCO)N[C@H]1c1ccccc1,-6.4%
10,Cc1cccc(N(C)C(=O)c2cc(S(=O)(=O)N3CCc4ccccc43)cn2C)c1,8.9%
11,COc1ccc(-c2csc3ncnc(Oc4cccc5ccc(C)nc45)c23)cc1,7.8%
12,O=C(Nc1ccccc1N1CCOCC1)c1cccc(NS(=O)(=O)c2ccc(F)c(F)c2)c1,2.6%
13,CC/C(=C/c1sc2ccc(C)cc2[n+]1CCO)SC,-7.4%
14,O=C(N1CCCCC1)C1(c2ccccc2)CCCCC1,4.3%
15,N#C/C(=C/c1ccc(N2CCOCC2)o1)C(=O)Nc1ccccc1,0.6%
16,COc1ccc(NS(=O)(=O)c2ccc(OC)c(N(C)S(=O)(=O)c3ccc(Cl)cc3)c2)cc1,1.4%
17,O=[N+]([O-])c1c(Nc2ccc(O)cc2)cc(Cl)c2nonc12,90.4% (active)
18,O=C(NCc1cccnc1)C(=O)Nc1ccc([N+](=O)[O-])cc1,-2.9%
19,CC(=O)N1CCOc2ccc(S(=O)(=O)N3CCC(C)CC3)cc21,7.2%
20,O=C1NC(=O)N(Cc2ccccc2F)C1=O,-13.9%
21,CCCSc1ncc(Cl)c(C(=O)Nc2ccc(S(=O)(=O)Nc3ncccn3)cc2)n1,7.3%
22,Cc1ccnc(NC2(C(F)(F)F)N=C(c3ccccc3)NC2=O)c1 (configuration not stated),-6%
23,COc1ccc(NC(C)=O)cc1NC(=O)CN1CCN(CC(=O)Nc2ccccc2Cl)CC1,21.6%

row,Structure (SMILES),inhibition
1,CN1C(=O)/C(=C\c2cc(N=Nc3ccccc3)ccc2O)SC1=S,19.5%
2,CCCCNC(=O)C(Sc1ccccc1)c1ccccc1 (configuration not stated),-9.3%
3,CC(C)(C)OC(=O)N1CCC(NC(=O)c2[nH]cnc2C(=O)N[C@@H](Cc2ccccc2)C(=O)OCc2ccccc2)CC1,41.8%
4,CN(C)/C=N/c1[nH]ncc1C#N,-2%
5,COc1ccc(NC(=O)C(Cl)=C(Cl)Cl)cn1,6.1%
6,O=C(NCCc1ccc(Cl)cc1)c1cc2ccccn2n1,6.6%
7,COc1ccc(C2c3ccc(O)cc3Oc3ncn(CCCO)c(=N)c32)cc1 (configuration not stated),22%
8,CCOc1ccc(CCNC(=O)c2ccc(CS(=O)Cc3ccc(Cl)cc3)o2)cc1OCC (configuration not stated),13.4%
9,COc1ccc(C)cc1Nc1n[n+](-c2ccccc2)c(-c2ccc(SC)cc2)s1,4.4%
10,CC(C)CCNC(=O)C1CC(=O)N(CCc2ccccc2)C1 (configuration not stated),3.2%
11,Cc1ccc(NC(=S)N(CCCN2CCOCC2)Cc2cccs2)c(C)c1,25.2%
12,O=C(Cn1c(=O)c(=O)n(Cc2ccccc2)c2ccc(Cl)cc21)Nc1cccc(F)c1,-4.5%
13,C=CCN(C(=O)CNC(=O)c1ccco1)C(C(=O)NC1CCCCC1)c1ccccc1 (configuration not stated),-5.9%
14,CCN1CC2=C(OC(N)=C(C#N)C2c2cccs2)/C(=C\c2cccs2)C1 (configuration not stated),13.2%
15,N=c1n(CC(=O)c2ccc([N+](=O)[O-])cc2)c2ccccc2n1Cc1ccc(Cl)cc1,65.4% (active)
16,Cc1c(CN2CCN(CC(C)(C)C)C(CCO)C2)[nH]c2ccccc12 (configuration not stated),7.5%
17,CCCn1cc(S(=O)(=O)c2ccccc2)c(=O)c2cc(F)c(N3CCN(C)CC3)cc21,7.5%
18,CCCCCn1c(=O)[nH]c2cc(C(=O)NCc3ccc4c(c3)OCO4)ccc2c1=O,31.9%
19,N#Cc1c(N)nc(SCC(=O)C23CC4CC(CC(C4)C2)C3)c(C#N)c1-c1ccc(Cl)cc1,0.2%
20,Fc1ccc(NC(=S)NC2CCN(Cc3ccccc3)CC2)cc1,28.1%
21,COc1cc(C2C(C#N)=C(N)Oc3c2c(-c2ccccc2)nn3-c2ccccc2)cc(OC)c1OC (configuration not stated),-13.1%
22,COc1ccc(-c2noc(-c3ccccc3-c3ccccc3)n2)cc1,10.6%
23,Cc1ccc(N/N=C(\C#N)C(=N)N2CCCCC2)cc1,2.6%

row,Structure (SMILES),inhibition
1,COc1ccc(C(=S)N2CCOCC2)cc1OC(=O)c1ccc([N+](=O)[O-])cc1[N+](=O)[O-],6.8%
2,CC(=O)Nc1ccc(NC(=O)C(Sc2ccccc2)c2ccccc2)cc1 (configuration not stated),-1.5%
3,CCCSC(=S)NC1CCS(=O)(=O)C1 (configuration not stated),1.1%
4,CC(C)(C)c1nn(-c2ccccc2)c2[nH]c(=O)c(CNc3ccc4c(c3)OCCO4)cc12,16.1%
5,COc1ccccc1N1CCN(C2=Nc3cccc4cccc2c34)CC1,95.5% (active)
6,COc1ccc(Cl)cc1S(=O)(=O)n1ccnc1,4.2%
7,COc1ccc(C2CC(c3ccc(F)cc3)=NN2c2ccccc2)cc1OC (configuration not stated),1.5%
8,COc1ccc(C(CCNCc2ccc(N(C)C)cc2)c2ccccc2)cc1 (configuration not stated),33.8%
9,CC(C)C[C@H](NC(=O)Nc1ccccc1F)C(=O)O,2.2%
10,CC(C)(C)OC(=O)N1CCC(c2c(C(=O)NC3CC3)cnn2-c2ccc(Cl)cc2)CC1,4.1%
11,C/C(=N\Nc1nc2ccccc2s1)c1ccc2c(c1)OCO2,11.7%
12,Cc1c(C(=O)NCc2ccc3c(c2)OCO3)sc2nc(-c3ccc(F)cc3)cn12,11.5%
13,O=c1c(-c2ccc(Cl)cc2)coc2c(CN3CCOCC3)c(O)ccc12,-5.8%
14,O=C(O)/C=C/c1cccnc1,10.5%
15,Cc1sc(NC(=O)c2cc(-c3ccc(Cl)cc3)nc3ccccc23)c(C(N)=O)c1C,28.7%
16,COc1ccc(C(OCC(O)CNCCc2ccccc2)c2ccc(OC)cc2)cc1 (configuration not stated),8.1%
17,COc1ccc(C(=O)N[C@H](C(=O)NCC2CCCCC2)C(C)C)cc1,6.5%
18,O=C1CC(SC(=Nc2ccccc2)Nc2ccccc2)C(=O)N1c1ccc(Cl)c(Cl)c1 (configuration not stated),72.2% (active)
19,CCCNC(=O)NC(=O)CSc1nncs1,1.8%
20,NS(=O)(=O)c1ccc(NNC(=O)c2ccccc2C(=O)O)cc1,6.3%
21,Clc1nc(CN2CCCCC2)nc2sc3c(c12)CCC3,5.2%
22,CNS(=O)(=O)c1ccc(Oc2ccc(S(=O)(=O)NC)cc2)cc1,19%
23,O=c1[nH]c(=S)[nH]c2sc3c(c12)CCCCCC3,-0.5%
